This is a sample that favours compounds with a hit; in the whole collection about 7.4% have one here.
NPC1 prom act – activates the NPC1 promoter; Potency, µM (top dose mostly 9.22 µM), usual class: activators; 320,000 tested, 2.4% active; Huh7 NPC1 promoter luciferase reporter, 24 h; AID 485313; note: nearly all actives have a fitted effect of over 60% in size
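Cells: Huh7 expressing luciferase under the NPC1 promoter, 1500/well. Seeded 2 h, compound added, incubated 24 h at 37 °C. Luciferase reagent, 10 min ambient, then luminescence.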
Rab9 prom act – activates the Rab9 promoter. 320,000 tested, 2.8% active. Potency, µM (doses to about 9.22 µM), hits mostly activators. Huh7 Rab9 promoter-luciferase reporter, luminescence, 24 h; note: nearly all actives have a fitted effect of over 60% in size
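Huh7 cells stably carrying a Rab9 promoter-luciferase reporter, 1500 cells per well in OP-MEM I with 10% FBS, treated with compound 24 hours at 37C. Luciferase activity read by luminescence after 10 minutes with Amplite reagent.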
SMN2 splice enh – SMN2 splice variant enhancement. 210,000 tested, 2.8% active. Potency, µM (titrated, usually from 46.1 µM), most hits filed as activators. HEK293 SMN2-luciferase splicing reporter, luminescence, 30-36 h; note: nearly all actives have a fitted effect of over 55% in size
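HEK293 cells carry an SMN2 […]–luciferase reporter in which exon 7 inclusion puts luciferase in frame. Cells were plated 10-12 h before compound addition, then incubated 30-36 h at 37C. ONE-Glo luminescence was read; sodium butyrate at 4.5 mM final served as control.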
FLuc counter – firefly luciferase modulation, counter-screen for miR-21 project | P08659 | purified FLuc, Km substrates, luminescence inhibition | Potency, µM (highest dose often 57.5 µM), hits mostly inhibitors | 360,000 tested, 6.9% active; note: nearly all actives have a fitted effect of over 55% in size
Target sequence (P08659 whole entry, looked up): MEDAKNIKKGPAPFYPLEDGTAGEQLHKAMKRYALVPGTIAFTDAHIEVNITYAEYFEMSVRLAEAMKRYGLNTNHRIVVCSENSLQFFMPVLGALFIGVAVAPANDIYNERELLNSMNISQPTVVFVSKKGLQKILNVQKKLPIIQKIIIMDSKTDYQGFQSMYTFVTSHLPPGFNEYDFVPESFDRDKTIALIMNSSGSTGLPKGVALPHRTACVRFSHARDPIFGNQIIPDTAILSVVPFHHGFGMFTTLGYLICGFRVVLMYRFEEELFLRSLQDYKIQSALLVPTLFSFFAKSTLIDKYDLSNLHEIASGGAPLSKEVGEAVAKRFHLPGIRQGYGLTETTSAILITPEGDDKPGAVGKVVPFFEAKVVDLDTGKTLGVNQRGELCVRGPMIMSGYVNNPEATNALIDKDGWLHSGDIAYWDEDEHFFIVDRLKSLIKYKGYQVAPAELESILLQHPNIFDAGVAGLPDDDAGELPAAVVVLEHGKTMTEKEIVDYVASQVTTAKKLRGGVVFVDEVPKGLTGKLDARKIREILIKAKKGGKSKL
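Biochemical qHTS of compounds, final roughly 60 µM downward over six points, against 10 nM purified firefly luciferase using Km concentrations of substrates (10 uM D-luciferin, 10 uM ATP) in Tris acetate pH 7.5 buffer; luminescence output.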
ELG1 genotox – induces genotoxicity in HEK293T cells with luciferase-tagged ELG1; HEK293T ELG1-luciferase reporter, luminescence, 16 h; Potency, µM (doses to about 46 µM), actives largely listed as activators; 330,000 tested, 1.3% active; note: nearly all actives have a fitted effect of over 60% in size
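After overnight (16 hr) compound treatment at 37 °C, ELG1-luciferase HEK293T cells were lysed with ONE-Glo; luminescence quantified 30 min later at room temperature.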
Of the large screens only hits and unclear results are named; the others gave an inactive call. Calls come from the whole dose curve; as a rule, active = well fitted curve in the direction sought with a large enough effect; inconclusive = small, poorly fitted or top-dose-only effect, or another doubt; inactive = no such curve, though single readings can be large; an effect the other way counts as inactive or inconclusive.

S=C(Nc1ccc(Br)cc1)Nc1ccc2c(c1)OCCO2	NPC1 prom act inconclusive, Rab9 prom act inconclusive, FLuc counter 12µM, ELG1 genotox inconclusive (no result: SMN2 splice enh)
CC(=O)/C(N=Nc1ccc(C(=O)O)cc1)=C(\C)O	none (no result: SMN2 splice enh)
O=C(O)c1ccc(COc2ccc(Cl)cc2)o1	SMN2 splice enh 11µM, FLuc counter 27µM, ELG1 genotox inconclusive
COc1cccc(C(=O)COc2cccc(NC(=O)c3ccco3)c2)c1	FLuc counter 27µM (no result: SMN2 splice enh)
CSc1ncccc1C(=O)OCc1ccccc1	Rab9 prom act inconclusive, FLuc counter 19µM, ELG1 genotox inconclusive
CCC(=O)Nc1ccc(-c2csc(NNC(C)=O)n2)cc1	none
CCOC(=O)c1ccc(NC(=O)N2CCN(c3cccc(OC)c3)CC2)cc1	none
O=c1c2[nH]c3ccccc3c2ncn1CCC1=CCCCC1	NPC1 prom act 2.51µM, Rab9 prom act inconclusive
CN1CCN(c2ccc(NC(=O)c3cccs3)cc2)CC1	NPC1 prom act 3.2µM, Rab9 prom act 0.56µM, SMN2 splice enh 11µM, FLuc counter 12µM, ELG1 genotox inconclusive
CC(C)(C)NC(=O)c1ccccc1-c1nc(-c2ccccc2Cl)no1	FLuc counter 12µM
CC(=O)Nc1ccc(C(=O)NCC2(N3CCCCC3)CCCCC2)cc1	none (no result: SMN2 splice enh)
Cc1cccc(C)c1NC(=O)CNC(=O)Cc1c[nH]c2ccccc12	none (no result: SMN2 splice enh)
Cc1cc(C(=O)Nc2ccccc2C)on1	none (no result: SMN2 splice enh)
CC(=NC1CCCCC1)c1ccccc1O	none (no result: NPC1 prom act, Rab9 prom act, FLuc counter, ELG1 genotox)
Cc1cc(C)c(NC(=O)CS(=O)CC(=O)Nc2ccc(N3CCOCC3)cc2)c(C)c1 (centres undefined)	none (no result: SMN2 splice enh)
Cc1cc2oc(C(=O)Nc3nc(-c4ccccc4)ns3)c(C)c2cc1Cl	FLuc counter inconclusive (no result: NPC1 prom act, Rab9 prom act, ELG1 genotox)
CCCC(=O)c1cc2c(cc1NC(=O)c1cccs1)OCCO2	none
CC(=O)Oc1ccc(-c2ccc(C(=O)O)cc2)cc1	FLuc counter inconclusive
Cc1ccc(-n2c(C)cc(C(=O)COc3c(CO)cc(F)cc3CO)c2C)cc1C	FLuc counter 24µM
CCc1ccc(OCC(=O)Nc2ccc3[nH]ncc3c2)cc1	FLuc counter inconclusive (no result: SMN2 splice enh)
CCCN(CCC)CC(O)Cn1cc(/C=C/C(=O)c2ccc(OCC)cc2)c2ccccc21 (centres undefined)	none (no result: NPC1 prom act, Rab9 prom act, ELG1 genotox)
Cc1cccc(-c2cc3c(N=O)c4ccccc4c-3n[nH]2)c1	NPC1 prom act 0.71µM, Rab9 prom act 1.3µM, SMN2 splice enh 3.2µM, FLuc counter 0.54µM, ELG1 genotox inconclusive
CC(=O)Nc1ccc2[nH]c(C)cc(=O)c2c1	none
Cc1csc(NC(=O)c2ccc(C)o2)n1	NPC1 prom act inconclusive, Rab9 prom act 3.55µM, FLuc counter 15.1µM, ELG1 genotox inconclusive (no result: SMN2 splice enh)
CC(=O)N1CCN(c2ccc(NC(=O)c3ccc4c(c3)OCCO4)cc2)CC1	FLuc counter inconclusive
Cc1cc(C)n(-c2ccc(C(=O)Nc3ccc(C)c(S(=O)(=O)N(C)C)c3)cc2)n1	FLuc counter 17µM
CSc1ccc(CNc2ccc(C)cc2)cc1	NPC1 prom act 3.55µM, Rab9 prom act 3.98µM, FLuc counter 9.53µM, ELG1 genotox inconclusive
Nc1c2c(nc3sc4c(c13)CCCC4)-c1ccccc1CC2	NPC1 prom act 0.5µM, Rab9 prom act 0.14µM, FLuc counter 0.13µM, ELG1 genotox 0.73µM (no result: SMN2 splice enh)
Cc1ccc(-c2cc3ccccc3nc2N2CCOCC2)cc1	none
Cc1ccc(C(=O)NCCC(=O)N2CCC3(CC2)NCCc2[nH]cnc23)cc1C	none (no result: SMN2 splice enh)
COC(=O)c1cccc(NC(=O)c2nn(C(C)C)c(=O)c3ccccc23)c1	none
CCCCCOc1ccc(CSc2ncn[nH]2)cc1	NPC1 prom act inconclusive, Rab9 prom act 2.5µM, SMN2 splice enh 11µM, FLuc counter 12µM, ELG1 genotox inconclusive
Cc1ccc(-c2cc(C(=O)NCC3CCCO3)no2)cc1 (centres undefined)	NPC1 prom act 2.5µM, Rab9 prom act 2.8µM, SMN2 splice enh 10µM, ELG1 genotox inconclusive
O=C(Nc1ccccc1)O/N=C/c1ccc(F)cc1	NPC1 prom act 0.63µM, Rab9 prom act 0.79µM, FLuc counter 2.4µM, ELG1 genotox inconclusive (no result: SMN2 splice enh)
COc1ccc2c(c1)CCc1c(C(=O)N3CCOCC3)noc1-2	NPC1 prom act 3.98µM, Rab9 prom act 3.16µM, SMN2 splice enh 12.6µM, FLuc counter 10.7µM, ELG1 genotox 11.6µM
COc1ccc(-c2c(NC(=O)c3ccco3)oc3ccccc3c2=O)cc1OC	none (no result: SMN2 splice enh)
CC(=O)c1ccc(NC(=O)NC2CCCCCCC2)cc1	NPC1 prom act 1.6µM, Rab9 prom act 1.8µM, FLuc counter 12µM, ELG1 genotox 8.2µM (no result: SMN2 splice enh)
CC(C)(C)c1ccc(C(=O)NCC(=O)OCC(=O)N2CCCC2)cc1	FLuc counter 15µM (no result: SMN2 splice enh)

High-throughput results from PubChem.
